Results published in PubChem BioAssay AID493194 (Broad Institute, 2011).
Entries with a potency or affinity are not part of this list. Results filed as inconclusive are left out.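 Rule for the calls: active = a valid curve of falling signal whose half-effect concentration is at most ten times the top tested dose; inconclusive = flat curve at 30 to 70% inhibition, or poor fit; inactive = signal rise, flat within 30%, or potency beyond limit.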

Molecular target: Scavenger receptor class B member 1 (Mus musculus) (UniProt Q61009)
Assay: mouse SR-BI DiI-HDL uptake blockers – ldlA[mSR-BI] cells, fluorescence, cherry pick, dose response (AID 493194);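 note: CHO cells lacking LDL receptor and overexpressing mouse SR-BI; cellular uptake of fluorescently labeled HDL measured as cell fluorescence; 0% = median of neutral control wells and -100% = median of positive control wells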
Details: CHO ldlA[mSR-BI] DiI-HDL uptake fluorescence, 3 h; series mostly up to 35 µM; activity change, negative = inhibition: at the top concentration

Sequence of Scavenger receptor class B member 1 (Mus musculus) (Q61009 whole entry, looked up): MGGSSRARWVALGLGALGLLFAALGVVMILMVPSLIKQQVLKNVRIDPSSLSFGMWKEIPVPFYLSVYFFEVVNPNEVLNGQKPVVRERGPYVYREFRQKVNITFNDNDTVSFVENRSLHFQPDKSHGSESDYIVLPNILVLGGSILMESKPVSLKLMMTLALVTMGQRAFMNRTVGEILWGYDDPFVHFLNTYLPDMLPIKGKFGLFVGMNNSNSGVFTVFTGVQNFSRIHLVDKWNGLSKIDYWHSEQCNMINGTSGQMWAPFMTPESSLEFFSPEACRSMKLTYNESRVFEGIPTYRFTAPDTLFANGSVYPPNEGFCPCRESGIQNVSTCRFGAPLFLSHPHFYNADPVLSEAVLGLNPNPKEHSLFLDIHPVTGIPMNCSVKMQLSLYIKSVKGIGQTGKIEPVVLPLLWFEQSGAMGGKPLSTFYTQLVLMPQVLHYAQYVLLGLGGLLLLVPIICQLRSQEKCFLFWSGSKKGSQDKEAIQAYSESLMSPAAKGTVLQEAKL

Activity change, negative = inhibition, inactive:
COc1ccccc1C(CC(=O)Nc1ccccc1C)c1ccc(OC(C)C)cc1 (stereo not drawn) -23.1%
COc1ccccc1CNC(=O)C1CCC(CNC(=O)[C@@H]2Cc3ccccc3CN2)CC1 (stereo partly drawn) -25.2%
COCCNC(=O)c1ccc(CS(=O)(=O)c2cccc(C(F)(F)F)c2)o1 22.7%
COc1ccc(NC(=O)C2CCN(C(=O)c3ccc(OC)cc3)CC2)cc1 32.3%
O=C(CSc1cn(CCNC(=O)c2cccs2)c2ccccc12)NCC1CCCO1 (stereo not drawn) -3.57%
Cc1ccc(OCc2cc(C(=O)N3CCCC(O)C3)no2)cn1 (stereo not drawn) 103%
CC(C)c1ccc(NC(=O)c2sccc2-n2cccc2)cc1 5.41%
O=C(c1ccc(-n2nc(C(F)(F)F)c3c2CCCC3)cc1)N1CCOCC1 -4.78%
O=C(Nc1cccc(-c2csc(Nc3ccc(Cl)cc3)n2)c1)c1cccc(C(F)(F)F)c1 -46.5%
CC1CCCCC1NC(=O)c1nn(C)c2c1CS(=O)(=O)c1ccccc1-2 (stereo not drawn) -33.5%
CCCOC(=O)c1[nH]c2c(c1C)C(=O)CC(c1cc(OC)c(OC)c(OC)c1)C2 (stereo not drawn) -16.9%
Cc1ccc(-n2nc(C)c3c(C(=O)OCC(=O)N(C)C4CCS(=O)(=O)C4)cc(-c4ccccc4)nc32)cc1 (stereo not drawn) -0.532%
CC(=O)Nc1cccc(NC(=O)c2ccc3c(c2)CCN3S(=O)(=O)c2ccccc2)c1 -18.7%
O=C(OCc1ccccc1)N1CCC2CC1c1cc(-c3ccccc3)ccc12 (stereo not drawn) 36.1%
COc1ccc(CCC(=O)Nc2ccc(-c3noc(-c4ccc(OC)c(OC)c4)n3)cc2)cc1 -4.83%
Cc1cc(CN(C)C(=O)C2CCC(=O)N(CCc3cccc(F)c3)C2)on1 (stereo not drawn) -5.46%
CCOC(=O)c1c(C)n(-c2ccc(C)cc2)c2c(CC(C)=O)c(Br)c(OC)c(O)c12 1.79%
COc1ccccc1C(=O)NCCn1cc(SCC(=O)Nc2nnc(C)s2)c2ccccc21 -22.6%
CCC(C)NC(=O)Cn1cc(S(=O)(=O)N2CCN(c3ccccc3F)CC2)c2ccccc2c1=O (stereo not drawn) 42.3%
COC(=O)c1cc2c(ccn2-c2ccc(F)cc2)n1Cc1ccc(C#N)cc1 -6.08%
CCCCNc1c(-c2ccc(-c3ccc(C(C)=O)cc3)c(OC)c2)nc2cnccn12 -6.71%
O=C(Nc1ccc(-c2nc3ccccc3o2)c(O)c1)c1cc(-n2cnnc2)ccc1Cl 2.5%
Cc1nc(NCc2cccnc2)c2c3c(sc2n1)CC(C)CC3 (stereo not drawn) -4.92%
